Experimental data taken from PubChem BioAssay (NCI).
This is part of a sample that, as a whole, favours compounds with a hit. Of some 79,000 tested, about 15% had one in any assay. Unmarked numbers belong to inactive results. Active and inactive are the calls of the source. Rule as the data show it: active = growth inhibition above about 70%; inactive = the rest.

Assays:
[1] = NCI Yeast Anticancer Drug Screen. Data for the rad52 strain (AID 147);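 also: 0% = growth of vehicle-treated control cultures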; conditions: S. cerevisiae rad52 mutant growth inhibition, hits give high values
Procedure, shortened: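 Screen used a yeast mutant impaired in DNA repair. After compound exposure, growth was measured. Values reflect inhibition compared with vehicle-treated cells.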

[2] = NCI Yeast Anticancer Drug Screen. Data for the wt1 strain (AID 149);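 also: 0% = growth of vehicle-treated wt1 cultures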; conditions: S. cerevisiae wt1 strain (SPY 50644) growth inhibition, hits give high values
Procedure, shortened: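 Compounds are added to wt1 yeast cultures. Growth is then measured. Inhibition is expressed relative to vehicle-treated controls.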

[3] = NCI Yeast Anticancer Drug Screen. Data for the rad50EPP+ strain (AID 151);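 also: 0% = growth of vehicle-treated control cultures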; conditions: S. cerevisiae rad50 mutant strain, hits give high values
Procedure, shortened: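 Exposing the rad50EPP+ strain to each compound, growth was compared with vehicle-only cultures to give inhibition.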

[4] = NCI Yeast Anticancer Drug Screen. Data for the mgt1 strain (AID 153); conditions: S. cerevisiae mgt1 mutant growth inhibition, hits give high values
Procedure, shortened: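 Genetically defined yeast (mgt1) treated with compound; inhibition of growth expressed against vehicle-treated controls.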

[5] = NCI Yeast Anticancer Drug Screen. Data for the rad50 strain (AID 155);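 also: 0% = growth of vehicle-only cultures of the same strain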; conditions: S. cerevisiae rad50 strain growth inhibition, hits give high values
Procedure, shortened: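 Inhibition values express reduced yeast growth in compound-treated cultures relative to vehicle-treated controls.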

[6] = NCI Yeast Anticancer Drug Screen. Data for the mec2-1 strain (AID 157); conditions: S. cerevisiae mec2-1 strain, hits give high values
Procedure, shortened: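 Readout is yeast growth inhibition, normalised to vehicle-treated controls, in the mec2-1 strain exposed to compound.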

[7] = NCI Yeast Anticancer Drug Screen. Data for the rad14 strain (AID 159);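 also: 0% = growth of vehicle-treated control cultures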; conditions: S. cerevisiae rad14 strain growth inhibition, hits give high values
Procedure, shortened: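 A mutant yeast strain defective in DNA damage repair is treated with compound; inhibition of its growth is scored against untreated, vehicle-exposed cultures.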

[8] = NCI Yeast Anticancer Drug Screen. Data for the sgs1 mgt1 strain (AID 161);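 also: 0% = growth of cultures given vehicle only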; conditions: S. cerevisiae sgs1 mgt1 strain, hits give high values
Procedure, shortened: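 Percent growth inhibition was derived by comparing compound-exposed mutant yeast with vehicle-exposed cultures. The strain carries alterations in DNA damage repair.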

[9] = NCI Yeast Anticancer Drug Screen. Data for the CLN2oe strain (AID 163);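 also: 0% = growth of vehicle-only control cultures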; conditions: S. cerevisiae CLN2oe strain, hits give high values
Procedure, shortened: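 Values reflect how much compound exposure reduced yeast growth, referenced to vehicle-exposed cells. Assay organism is a strain with a defined genetic change affecting cell-cycle control.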

[10] = NCI Yeast Anticancer Drug Screen. Data for the cln2 rad14 strain (AID 165);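 also: 0% = growth equal to vehicle treated cultures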; conditions: S. cerevisiae cln2 rad14 strain, hits give high values
Procedure, shortened: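 Relative to vehicle controls, growth inhibition of compound-treated cln2 rad14 yeast was recorded.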

[11] = NCI Yeast Anticancer Drug Screen. Data for the bub3 strain (AID 167); conditions: S. cerevisiae bub3 mutant strain, hits give high values
Procedure, shortened: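 Steps: expose the mutant yeast strain to compound; grow alongside vehicle-treated cultures; measure growth; express inhibition against the vehicle cultures.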

[12] = NCI Yeast Anticancer Drug Screen. Data for the wt2 strain (AID 169);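 also: 0% = growth of vehicle-treated yeast cultures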; conditions: S. cerevisiae wt2 strain growth inhibition, hits give high values
Procedure, shortened: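 Values express reduction in yeast growth under compound treatment, referenced to vehicle-treated cells.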

[13] = NCI Yeast Anticancer Drug Screen. Data for the mlh1 strain (AID 171);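 also: 0% = growth of vehicle-treated control cultures of the same strain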; conditions: S. cerevisiae mlh1 strain growth inhibition, hits give high values
Procedure, shortened: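 Steps: expose the defined-mutant yeast strain to compound; expose a parallel culture to vehicle; measure growth; express compound effect as inhibition relative to the vehicle culture.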

[14] = NCI Yeast Anticancer Drug Screen. Data for the mlh1 rad18 strain (AID 175); conditions: S. cerevisiae mlh1 rad18 strain growth inhibition, hits give high values
Procedure, shortened: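 Test agents were incubated with a yeast strain of defined genotype (DNA damage repair defect). Inhibition of growth was derived by comparison with vehicle-exposed cultures.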

[15] = NCI Yeast Anticancer Drug Screen. Data for the rad18 strain (AID 177); conditions: S. cerevisiae rad18 mutant growth inhibition, hits give high values
Procedure, shortened: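 A genetically defined yeast mutant impaired in DNA damage repair was treated with test compounds, then its growth was measured against cultures receiving vehicle alone.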

[16] = at 5.0 µM (retest, dose inferred, filed as 0.5)
[17] = at 50.0 µM (retest, dose inferred, filed as 5.0)

## CC(C)c1ccc(NC(=S)NC(=O)c2ccccc2)cc1
[1]; at 1.2 µM
  growth inhibition: -32%
[1]; at 3.7 µM
  growth inhibition: -30%
[1]; at 11.0 µM
  growth inhibition: -19%
[1]; at 33.0 µM
  growth inhibition: 12%
[1]; at 100.0 µM
  growth inhibition: 26%
[2]; at 1.2 µM
  growth inhibition: -9%
[2]; at 3.7 µM
  growth inhibition: -22%
[2]; at 11.0 µM
  growth inhibition: 4%
[2]; at 33.0 µM
  growth inhibition: 20%
[2]; at 100.0 µM
  growth inhibition: 41%
[3]; at 1.2 µM
  growth inhibition: -2%
[3]; at 3.7 µM
  growth inhibition: 4%
[3]; at 11.0 µM
  growth inhibition: 47%
[3]; at 33.0 µM
  growth inhibition: 53%
[3]; at 100.0 µM
  growth inhibition: 58%
[4]; at 1.2 µM
  growth inhibition: -27%
[4]; at 3.7 µM
  growth inhibition: -23%
[4]; at 11.0 µM
  growth inhibition: 27%
[4]; at 33.0 µM
  growth inhibition: 52%
[4]; at 100.0 µM
  growth inhibition: 47%
[5]; at 1.2 µM
  growth inhibition: -27%
[5]; at 3.7 µM
  growth inhibition: -19%
[5]; [16]
  growth inhibition: 10%
[5]; at 11.0 µM
  growth inhibition: 1%
[5]; at 33.0 µM
  growth inhibition: 31%
[5]; [17]
  growth inhibition: 31%
[5]; at 50.0 µM
  growth inhibition: 52%
[5]; at 100.0 µM
  growth inhibition: 39%
[6]; at 1.2 µM
  growth inhibition: -35%
[6]; at 3.7 µM
  growth inhibition: -19%
[6]; [16]
  growth inhibition: 0%
[6]; at 11.0 µM
  growth inhibition: 4%
[6]; at 33.0 µM
  growth inhibition: 23%
[6]; [17]
  growth inhibition: 40%
[6]; at 50.0 µM
  growth inhibition: 42%
[6]; at 100.0 µM
  growth inhibition: 38%
[7]; at 1.2 µM
  growth inhibition: -19%
[7]; at 3.7 µM
  growth inhibition: 0%
[7]; at 11.0 µM
  growth inhibition: -3%
[7]; at 33.0 µM
  growth inhibition: 42%
[7]; at 100.0 µM
  growth inhibition: 30%
[8]; [16]
  growth inhibition: 2%
[8]; [17]
  growth inhibition: 69%
[8]; at 50.0 µM
  growth inhibition: 66.6%
[9]; at 1.2 µM
  growth inhibition: -21%
[9]; at 3.7 µM
  growth inhibition: -21%
[9]; at 11.0 µM
  growth inhibition: -2%
[9]; at 33.0 µM
  growth inhibition: 56%
[9]; at 100.0 µM
  growth inhibition: 51%
[10]; [16]
  growth inhibition: 17%
[10]; [17]
  growth inhibition: 64%
[10]; at 50.0 µM
  growth inhibition: 40.9%
[11]; at 1.2 µM
  growth inhibition: 3%
[11]; at 3.7 µM
  growth inhibition: 41%
[11]; [16]
  growth inhibition: 42%
[11]; at 11.0 µM
  growth inhibition: 78% (active)
[11]; at 33.0 µM
  growth inhibition: 86% (active)
[11]; [17]
  growth inhibition: 87% (active)
[11]; at 50.0 µM
  growth inhibition: 76% (active)
[11]; at 100.0 µM
  growth inhibition: 80% (active)
[12]; at 1.2 µM
  growth inhibition: -25%
[12]; at 3.7 µM
  growth inhibition: -26%
[12]; at 11.0 µM
  growth inhibition: -6%
[12]; at 33.0 µM
  growth inhibition: 46%
[12]; at 100.0 µM
  growth inhibition: 37%
[13]; at 1.2 µM
  growth inhibition: -11%
[13]; at 3.7 µM
  growth inhibition: 2%
[13]; at 11.0 µM
  growth inhibition: 29%
[13]; at 33.0 µM
  growth inhibition: 60%
[13]; at 100.0 µM
  growth inhibition: 56%
[14]; [16]
  growth inhibition: 5%
[14]; [17]
  growth inhibition: 59%
[14]; at 50.0 µM
  growth inhibition: 34%
[15]; at 1.2 µM
  growth inhibition: -28%
[15]; at 3.7 µM
  growth inhibition: -28%
[15]; at 11.0 µM
  growth inhibition: -17%
[15]; at 33.0 µM
  growth inhibition: 3%
[15]; at 100.0 µM
  growth inhibition: 26%

## CC(NCCN(C)C)C1CCC2C3CCc4cc(O)ccc4C3CCC12C (stereo unspecified)
[1]; at 1.2 µM
  growth inhibition: 6%
[1]; at 3.7 µM
  growth inhibition: 16%
[1]; at 11.0 µM
  growth inhibition: 57%
[1]; at 33.0 µM
  growth inhibition: 93% (active)
[1]; at 100.0 µM
  growth inhibition: 95% (active)
[2]; at 1.2 µM
  growth inhibition: -4%
[2]; at 3.7 µM
  growth inhibition: -1%
[2]; at 11.0 µM
  growth inhibition: 7%
[2]; at 33.0 µM
  growth inhibition: 43%
[2]; at 100.0 µM
  growth inhibition: 97% (active)
[3]; at 1.2 µM
  growth inhibition: 26%
[3]; at 3.7 µM
  growth inhibition: 41%
[3]; at 11.0 µM
  growth inhibition: 66%
[3]; at 33.0 µM
  growth inhibition: 90% (active)
[3]; at 100.0 µM
  growth inhibition: 96% (active)
[4]; at 1.2 µM
  growth inhibition: 0%
[4]; at 3.7 µM
  growth inhibition: 1%
[4]; at 11.0 µM
  growth inhibition: 13%
[4]; at 33.0 µM
  growth inhibition: 75% (active)
[4]; at 100.0 µM
  growth inhibition: 97% (active)
[5]; at 1.2 µM
  growth inhibition: 14%
[5]; at 3.7 µM
  growth inhibition: 19%
[5]; [16]
  growth inhibition: -10%
[5]; at 11.0 µM
  growth inhibition: 57%
[5]; at 33.0 µM
  growth inhibition: 92% (active)
[5]; [17]
  growth inhibition: 55%
[5]; at 50.0 µM
  growth inhibition: 81% (active)
[5]; at 100.0 µM
  growth inhibition: 93% (active)
[6]; at 1.2 µM
  growth inhibition: 2%
[6]; at 3.7 µM
  growth inhibition: 5%
[6]; [16]
  growth inhibition: 2%
[6]; at 11.0 µM
  growth inhibition: 14%
[6]; at 33.0 µM
  growth inhibition: 68%
[6]; [17]
  growth inhibition: 49%
[6]; at 50.0 µM
  growth inhibition: 61.2%
[6]; at 100.0 µM
  growth inhibition: 97% (active)
[7]; at 1.2 µM
  growth inhibition: 3%
[7]; at 3.7 µM
  growth inhibition: 4%
[7]; at 11.0 µM
  growth inhibition: 13%
[7]; at 33.0 µM
  growth inhibition: 65%
[7]; at 100.0 µM
  growth inhibition: 98% (active)
[8]; [16]
  growth inhibition: 7%
[8]; [17]
  growth inhibition: 47%
[8]; at 50.0 µM
  growth inhibition: 91.2% (active)
[9]; at 1.2 µM
  growth inhibition: 1%
[9]; at 3.7 µM
  growth inhibition: 1%
[9]; at 11.0 µM
  growth inhibition: 11%
[9]; at 33.0 µM
  growth inhibition: 61%
[9]; at 100.0 µM
  growth inhibition: 95% (active)
[10]; [16]
  growth inhibition: 35%
[10]; [17]
  growth inhibition: 29%
[10]; at 50.0 µM
  growth inhibition: 41.7%
[11]; at 1.2 µM
  growth inhibition: 6%
[11]; at 3.7 µM
  growth inhibition: 11%
[11]; [16]
  growth inhibition: -4%
[11]; at 11.0 µM
  growth inhibition: 33%
[11]; at 33.0 µM
  growth inhibition: 76% (active)
[11]; [17]
  growth inhibition: 44%
[11]; at 50.0 µM
  growth inhibition: 63.1%
[11]; at 100.0 µM
  growth inhibition: 94% (active)
[12]; at 1.2 µM
  growth inhibition: -1%
[12]; at 3.7 µM
  growth inhibition: 0%
[12]; at 11.0 µM
  growth inhibition: 15%
[12]; at 33.0 µM
  growth inhibition: 84% (active)
[12]; at 100.0 µM
  growth inhibition: 97% (active)
[13]; at 1.2 µM
  growth inhibition: 4%
[13]; at 3.7 µM
  growth inhibition: 4%
[13]; at 11.0 µM
  growth inhibition: 26%
[13]; at 33.0 µM
  growth inhibition: 78% (active)
[13]; at 100.0 µM
  growth inhibition: 97% (active)
[14]; [16]
  growth inhibition: 4%
[14]; [17]
  growth inhibition: 59%
[14]; at 50.0 µM
  growth inhibition: 82.4% (active)
[15]; at 1.2 µM
  growth inhibition: 22%
[15]; at 3.7 µM
  growth inhibition: 20%
[15]; at 11.0 µM
  growth inhibition: 52%
[15]; at 33.0 µM
  growth inhibition: 91% (active)
[15]; at 100.0 µM
  growth inhibition: 95% (active)
